# Measurements reported in PubChem BioAssay (Tox21).
# Records with an inconclusive call do not appear. Calls of active or inactive are those of the source. The call rests on the fitted dose curve; in most records, active means well fitted activation curve with a large enough effect in the signal ratio in the repeat runs (not every such curve was filed as active); inconclusive means weak or mixed curves, or effect the other way; inactive means no such curve, though single readings can be large or run the other way; the % refers to the signal ratio.
# Target: Glucocorticoid receptor (Homo sapiens) (UniProt P04150)
# Sequence (P04150 whole entry, looked up): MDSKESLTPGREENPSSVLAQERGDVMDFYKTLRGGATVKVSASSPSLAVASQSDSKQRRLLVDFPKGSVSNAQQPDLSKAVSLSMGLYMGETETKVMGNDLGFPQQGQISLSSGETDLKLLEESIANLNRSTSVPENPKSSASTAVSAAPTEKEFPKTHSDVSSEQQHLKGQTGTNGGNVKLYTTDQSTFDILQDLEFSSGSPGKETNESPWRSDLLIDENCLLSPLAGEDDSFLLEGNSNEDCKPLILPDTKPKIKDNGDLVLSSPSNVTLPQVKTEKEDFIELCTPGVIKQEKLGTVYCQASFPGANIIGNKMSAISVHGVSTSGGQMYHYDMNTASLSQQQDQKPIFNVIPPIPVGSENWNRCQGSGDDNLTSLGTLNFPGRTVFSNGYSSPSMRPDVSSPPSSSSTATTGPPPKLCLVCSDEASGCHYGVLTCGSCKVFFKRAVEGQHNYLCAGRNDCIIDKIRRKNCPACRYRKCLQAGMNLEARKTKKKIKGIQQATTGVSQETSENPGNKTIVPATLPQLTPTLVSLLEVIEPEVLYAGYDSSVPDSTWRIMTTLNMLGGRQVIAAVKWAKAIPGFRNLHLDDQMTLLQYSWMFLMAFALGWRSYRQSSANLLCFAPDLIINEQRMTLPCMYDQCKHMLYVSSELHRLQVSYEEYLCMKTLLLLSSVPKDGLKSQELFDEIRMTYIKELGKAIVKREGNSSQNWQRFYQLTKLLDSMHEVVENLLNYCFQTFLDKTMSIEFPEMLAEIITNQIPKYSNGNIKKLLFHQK
# Assay: qHTS assay to identify small molecule agonists of the glucocorticoid receptor (GR) signaling pathway (AID 720691)
# Conditions: GR-bla HeLa, beta-lactamase reporter ratio, 18 h; series mostly up to 62.4 µM; activation: at the top concentration
# Text: U.S. Tox21 Program National Center for Advancing Translational Sciences [NCATS] NIH Chemical Genomics Center [NCGC] U.S. Environmental Protection Agency [EPA] National Institutes of Environmental Health Sciences [NIEHS] National Toxicology Program [NTP] U.S. Food and Drug Administration [FDA] Tox21 Assay Overview: The Glucocorticoid receptor (GR) is one of the members of the nuclear receptor family of ligand-dependent transcription factors. GR plays a critical role in carbohydrate, protein and lipid metabolisms and programmed cell death. CellSensor GR-bla HeLa cell line (Invitrogen) contains a beta-lactamase reporter gene under the control of the glucocorticoid response element stably integrated into HeLa cells, a cervical cancer cell line that expresses glucocorticoid receptor. The activation of the reporter gene under culture conditions can be detected by fluorescence intensity. This cell line has been used to screen the Tox21 10K compound library and to identify the compounds that activate the GR signaling.
# Tox21 Assay Protocol Summary: The GR-bla HeLa cells were dispensed at 1500 cells/6 ul/well in 1536-well black wall/clear bottom plates using a Multidrop Combi (ThermoFisher Scientific, Waltham, MA) dispenser. After the assay plates were incubated at a 37 C/5% CO2 incubator for 4 hours, 23 nL of compounds dissolved in DMSO, positive controls or DMSO only was transferred to the assay plate by a pintool station (Kalypsys, San Diego, CA). The plates were incubated at 37 C for 18 hours. After 1 uL of LiveBLAzerTM B/G FRET substrate was added using a Flying Reagent Dispenser (Aurora Discovery, San Diego, CA), the plates were incubated at room temperature for 2 hours, and fluorescence intensity was measured by an Envision plate reader (PerkinElmer, Shelton, CT).
# On the % scale 0 is the no-effect control and ±100 the full control effect; potency means the concentration at half of the fitted maximal effect.
SMILES,activation,Potency
Nc1ccc(S(=O)(=O)Nc2ccnn2-c2ccccc2)cc1,0.0831% [at 29.2 µM] (inactive),–
Cc1cc2c(cc1S(N)(=O)=O)S(=O)(=O)CCC2,0.98% [at 29.2 µM] (inactive),–
COC(=O)c1ccc(C)cc1C1=NC(C)(C(C)C)C(=O)N1 (stereo not given),0.0781% (inactive),–
O=C1OC(=O)C2CCCCC12 (stereo not given),2.2% (inactive),–
c1ccc([C@H]2CN3CCSC3=N2)cc1,0.645% (inactive),–
Cn1cc(S(C)=O)c(=O)c2ccc(F)cc21 (stereo not given),-1.54% (inactive),–
CCn1ccnc1CC1COc2ccccc2O1 (stereo not given),0.681% (inactive),–
CCOC(=O)CCC(C)=O,0.648% (inactive),–
C[C@H]1C[C@@H](O)CC(C)(C)C1,1.6% (inactive),–
CC(=O)OCC(CCn1cnc2cnc(N)nc21)COC(C)=O,-0.273% (inactive),–
COC(=O)CCSCCC(=O)OC,0.898% (inactive),–
CC/C=C\CC/C=C/C(OCC)OCC,6.64% (inactive),–
CC(C)NC(=O)NC(C)C,8.8% (inactive),–
CN1CC(=O)NC1=N,-0.832% (inactive),–
CC1(C)C(O)C(C)(C)C1O (stereo not given),-2.28% (inactive),–
CCSC(=O)N(CC(C)C)CC(C)C,-0.759% (inactive),–
CCOC(=O)C(=O)OCC,0.177% (inactive),–
CCCC(=O)O[C@]1(C(=O)CO)CC[C@H]2[C@@H]3CCC4=CC(=O)CC[C@]4(C)[C@H]3[C@@H](O)C[C@@]21C,–,0.213 µM (active)
CC(C)(O)C(=O)c1ccccc1,2.85% (inactive),–
O=C(O)Cc1ccc(CCNS(=O)(=O)c2ccc(Cl)cc2)cc1,1.17% (inactive),–

SMILES,activation,Potency
NS(=O)(=O)c1cc2c(cc1Cl)NC(C1CC3C=CC1C3)NS2(=O)=O (stereo not given),0.141% (inactive),–
N#Cc1ccc(C2CCCc3cncn32)cc1 (stereo not given),1.18% [at 29.2 µM] (inactive),–
COC(=O)c1cc(C(=O)OC)cc(S(=O)(=O)O)c1,1.49% (inactive),–
CN(C)CCCSc1ccccc1NC(=O)/C=C/c1ccccc1,-0.897% (inactive),–
ClC(Cl)(Br)Br,0.22% (inactive),–
COc1ccc2c(c1)c(CC(=O)OCC(=O)O)c(C)n2C(=O)c1ccc(Cl)cc1,-8.95% (inactive),–
OC1CCCCC1c1ccccc1 (stereo not given),-1.36% (inactive),–
CCc1ccc(O)c(OC)c1,-1.27% (inactive),–
CCO/C([O-])=N/c1c[n+](N2CCOCC2)no1,-0.94% [at 29.2 µM] (inactive),–
COc1nc(N)nc2c1ncn2[C@@H]1O[C@H](CO)[C@@H](O)[C@@H]1O,-1.35% (inactive),–
Cc1cccc(C)c1NC(=O)C(C)N (stereo not given),-0.549% [at 29.2 µM] (inactive),–
Cn1c(N)c(N=O)c(=O)n(C)c1=O,-0.251% [at 79.2 µM] (inactive),–
OCCOc1ccc(OCCO)cc1,-1.21% [at 79.2 µM] (inactive),–
CC(C[N+](C)(C)C)OC(N)=O (stereo not given),0.975% (inactive),–
CN(C)CCCNCCCN(C)C,3.47% (inactive),–
C[N+](C)(C)CC(O)CC(=O)[O-] (stereo not given),1.79% (inactive),–
CCOC(=O)c1c(C)n(C)c2ccc(O)cc12,-3.75% (inactive),–
COC(C)(C)CCCC(C)CC=O (stereo not given),0.222% (inactive),–
C[C@](N)(Cc1ccc(O)cc1)C(=O)O,0.461% (inactive),–
CCCCCCCCS(=O)(=O)Cl,-1.98% [at 79.2 µM] (inactive),–
